Source: PubChem BioAssay
Active and inactive are the calls of the source.

Tests used:
[1] = E. coli DRC41 culture turbidity changes, primary screen, E. coli filamentation inducer project, strain DRC41, OD650, 48 h (AID 1152);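 further: E. coli MC1000 strain DRC41 lacking acrAB efflux pump and sulA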; conditions: E. coli DRC41 (acrAB sulA), higher = more signal, called active from +8 up or from −8 down
[2] = small-molecule binders of probe aLefty1, primary screen, biochemical, small-molecule microarray, 635/667 nm fluorescence (AID 1153); conditions: higher = more signal;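 further: score merges spot fluorescence with signal-to-noise ratio from the scanned slide images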
[3] = PSAC antagonists in infected red cells, primary screen, cell-based, P. falciparum Indochina, OD700, 1 h (AID 1154); conditions: P. falciparum Indochina infected RBC osmotic lysis, higher = more signal, called active from +8 up or from −8 down
[4] = PSAC antagonists in infected red cells, primary screen, cell-based, P. falciparum Indochina, OD700, 2 h (AID 1155);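 further: lysis reports solute entry through the parasite surface anion channel PSAC; channel blockers reduce lysis of infected cells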; conditions: P. falciparum Indochina infected erythrocytes, osmotic lysis OD700; higher = more signal, called active from +8 up or from −8 down
[5] = osmotic lysis modulators in infected erythrocytes, primary screen, PSAC antagonist project, cell-based, P. falciparum Indochina, OD700, 3 h (AID 1156); conditions: higher = more signal, called active from +8 up or from −8 down
[6] = PSAC antagonists in infected red cells, primary screen, cell-based, P. falciparum Indochina, OD700, 18 h (AID 1157); conditions: P. falciparum Indochina infected erythrocytes, osmotic lysis OD700, 18 h; higher = more signal, called active from +8 up or from −8 down
[7] = modulators of S6 phosphorylation in cells, primary screen, cell-based, A549, cytoblot, luminescence, serum-stimulated (AID 1158); conditions: A549 phospho-S6 cytoblot, 5 h, higher = more signal;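 further: serum-stimulated A549 lung adenocarcinoma cells; signal is phosphorylated S6 detected by cytoblot immunostaining with HRP secondary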
[8] = target: NADPH oxidase 2 (Homo sapiens) (UniProt P04839); assay: NOX2-dependent H2O2 signal modulators, primary screen, NOX inhibitor project, cell-based, HEK293-NOX2, PMA-stimulated, Amplex Red fluorescence (AID 1159); conditions: 45 min, higher = more signal, called active from +8 up or from −8 down; further: test concentration not given here
Sequence of NADPH oxidase 2 (Homo sapiens) (P04839 whole entry, looked up): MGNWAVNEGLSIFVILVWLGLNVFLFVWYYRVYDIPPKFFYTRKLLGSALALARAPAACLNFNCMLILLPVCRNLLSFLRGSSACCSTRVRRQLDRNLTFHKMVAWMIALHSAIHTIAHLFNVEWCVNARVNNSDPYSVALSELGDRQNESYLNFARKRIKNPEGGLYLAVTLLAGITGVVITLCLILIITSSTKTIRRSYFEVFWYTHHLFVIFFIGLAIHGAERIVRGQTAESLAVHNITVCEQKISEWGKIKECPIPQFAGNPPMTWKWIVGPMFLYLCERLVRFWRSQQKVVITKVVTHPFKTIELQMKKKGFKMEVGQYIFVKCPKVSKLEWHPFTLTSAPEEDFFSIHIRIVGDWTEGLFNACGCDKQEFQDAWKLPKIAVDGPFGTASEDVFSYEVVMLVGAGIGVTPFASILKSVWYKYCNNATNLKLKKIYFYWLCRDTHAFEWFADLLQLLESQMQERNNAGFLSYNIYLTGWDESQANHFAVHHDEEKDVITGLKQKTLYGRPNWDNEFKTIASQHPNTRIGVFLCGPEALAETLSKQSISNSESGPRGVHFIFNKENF

[9] = target: NADPH oxidase 4 (Homo sapiens) (UniProt Q9NPH5); assay: NOX4-dependent H2O2 signal modulators, primary screen, NOX inhibitor project, cell-based, HEK293-NOX4, tetracycline-induced, Amplex Red fluorescence (AID 1160); conditions: 45 min, higher = more signal, called active from +8 up or from −8 down
Sequence of NADPH oxidase 4 (Homo sapiens) (Q9NPH5 whole entry, looked up): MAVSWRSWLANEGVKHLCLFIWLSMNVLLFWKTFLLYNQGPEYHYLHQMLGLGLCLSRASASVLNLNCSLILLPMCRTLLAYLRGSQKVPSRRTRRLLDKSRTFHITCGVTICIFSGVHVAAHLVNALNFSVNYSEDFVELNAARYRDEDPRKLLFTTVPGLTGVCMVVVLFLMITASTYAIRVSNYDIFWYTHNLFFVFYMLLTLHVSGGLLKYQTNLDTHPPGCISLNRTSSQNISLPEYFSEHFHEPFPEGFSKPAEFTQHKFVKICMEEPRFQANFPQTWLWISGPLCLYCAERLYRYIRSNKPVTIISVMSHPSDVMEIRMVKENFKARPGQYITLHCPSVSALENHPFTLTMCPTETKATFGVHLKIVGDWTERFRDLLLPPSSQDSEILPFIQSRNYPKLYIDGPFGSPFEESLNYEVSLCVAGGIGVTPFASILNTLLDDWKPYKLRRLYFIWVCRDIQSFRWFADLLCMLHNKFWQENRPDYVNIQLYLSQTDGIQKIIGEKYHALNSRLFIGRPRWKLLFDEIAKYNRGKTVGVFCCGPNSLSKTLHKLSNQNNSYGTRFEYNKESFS

[10] = target: NADPH oxidase 5 (Homo sapiens) (UniProt Q96PH1); assay: NOX5-dependent H2O2 signal modulators, primary screen, NOX inhibitor project, cell-based, HEK293-NOX5, Amplex Red fluorescence (AID 1161); conditions: HEK293-NOX5, ionomycin, 45 min, higher = more signal
Sequence of NADPH oxidase 5 (Homo sapiens) (Q96PH1 whole entry, looked up): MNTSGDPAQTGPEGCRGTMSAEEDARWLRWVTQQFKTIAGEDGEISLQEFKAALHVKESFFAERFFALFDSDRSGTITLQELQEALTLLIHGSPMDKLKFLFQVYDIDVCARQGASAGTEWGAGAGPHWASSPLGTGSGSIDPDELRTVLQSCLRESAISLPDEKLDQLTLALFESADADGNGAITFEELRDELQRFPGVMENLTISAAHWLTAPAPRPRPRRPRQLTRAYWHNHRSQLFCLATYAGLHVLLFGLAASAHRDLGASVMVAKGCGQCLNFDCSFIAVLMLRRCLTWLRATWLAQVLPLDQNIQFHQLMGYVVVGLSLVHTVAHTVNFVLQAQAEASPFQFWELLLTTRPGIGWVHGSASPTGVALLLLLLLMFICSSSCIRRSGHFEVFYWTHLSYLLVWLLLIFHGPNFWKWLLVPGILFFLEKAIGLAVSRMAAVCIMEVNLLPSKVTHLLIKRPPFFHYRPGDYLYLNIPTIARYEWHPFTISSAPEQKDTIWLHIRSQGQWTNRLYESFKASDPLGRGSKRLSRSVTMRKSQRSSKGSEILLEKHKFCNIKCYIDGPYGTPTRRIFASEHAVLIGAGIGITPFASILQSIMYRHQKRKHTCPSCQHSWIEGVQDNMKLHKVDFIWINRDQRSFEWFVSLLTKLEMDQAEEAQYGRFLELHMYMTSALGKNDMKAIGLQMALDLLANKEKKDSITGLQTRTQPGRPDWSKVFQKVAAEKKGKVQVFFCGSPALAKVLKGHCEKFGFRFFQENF

| SMILES | z-score [1] | composite z-score [2] | z-score [3] | z-score [4] | z-score [5] | z-score [6] | z-score [7] | z-score [8] | z-score [9] | z-score [10] |
| --- | --- | --- | --- | --- | --- | --- | --- | --- | --- | --- |
| COC(=O)[C@@]1(Cc2ccc(F)cc2)[C@H]2c3cc(C(=O)N(C)C)n(CCF)c3C[C@H]2CN1C(=O)c1ccccc1 | 1.28 (inactive) | -0.012 | 2.02 (inactive) | -0.771 (inactive) | -1.04 (inactive) | -1.29 (inactive) | 0.456 | 0.532 (inactive) | 0.864 (inactive) | -3.46 |
| CN1C(=O)C2CC=C(C3=CCO[C@@H]3[C@H]3CCCN3S(=O)(=O)c3ccccc3[N+](=O)[O-])CC2C1=O (stereo not given in full) | -0.62 (inactive) | -0.191 | 5.38 (inactive) | 0.672 (inactive) | -0.604 (inactive) | -0.0627 (inactive) | -0.307 | 0.278 (inactive) | 1.22 (inactive) | 0.32 |
| C[C@@]1([C@@H](NS(=O)(=O)c2cccc3cccnc23)c2ccc(-c3ccccc3)cc2)C[C@H]1C1CCCCC1 | -2.47 (inactive) | 1.31 | 0.668 (inactive) | 0.367 (inactive) | 1.39 (inactive) | 0.691 (inactive) | -0.79 | 0.168 (inactive) | -0.61 (inactive) | -1.99 |
| COc1ccc([Si](C)(C)[C@H]2[C@H](CC(=O)N(CCO)Cc3ccccc3)O[C@@]3(C(=O)N(Cc4ccc(N5C(=O)c6cccc7cccc5c67)cc4)c4ccccc43)[C@@H]2C)cc1 | -0.263 (inactive) | 0.542 | 15.2 (active) | 3.52 (inactive) | 1.24 (inactive) | 1.48 (inactive) | 0.294 | 1.52 (inactive) | 0.695 (inactive) | 2.88 |
| O=C1OCCC/C=C\[C@H]2OC34C=CCN(Cc5ccccc5)C(=O)[C@H]3N(CCO)C(=O)[C@@H]4C12 (stereo not given in full) | 2.28 (inactive) | -0.0536 | 1.65 (inactive) | 0.803 (inactive) | 1.82 (inactive) | 0.671 (inactive) | 0.0012 | 1.7 (inactive) | 0.571 (inactive) | 1.68 |
| COCCOC(=O)N1C(=O)[C@@]2(c3cc(C#CCC(C(=O)OC)C(=O)OC)ccc31)[C@H](C(=O)N1CCc3cc(OC)c(OC)cc3C1)[C@H]1C(=O)O[C@H](c3ccccc3)[C@H](c3ccccc3)N1[C@@H]2c1ccccc1OCCO | 1.25 (inactive) | -0.314 | 2.96 (inactive) | 1.42 (inactive) | 0.358 (inactive) | 0.265 (inactive) | -0.0797 | 1.48 (inactive) | 1.57 (inactive) | 0.966 |
| CN1C2C=C(c3ccc(CO)cc3)C(C3C(=O)N(C(N)=O)C(=O)C32)C1C1CC1 (stereo not given) | 0.149 (inactive) | -0.104 | 0.944 (inactive) | 0.411 (inactive) | -0.103 (inactive) | 0.0864 (inactive) | -0.0656 | -1.57 (inactive) | -1.29 (inactive) | -0.739 |
| C=CCOC(=O)[C@H]1[C@@H]2C(=O)O[C@@H](c3ccccc3)[C@@H](c3ccccc3)N2[C@@H](c2ccc(OCCOC(=O)[C@H]3C[C@H]4C(=O)NCC(=O)N4[C@H]3c3ccc(O)cc3)cc2)[C@]12C(=O)Nc1ccccc12 | 0.141 (inactive) | 1.09 | 2.42 (inactive) | 1.3 (inactive) | 2.3 (inactive) | 0.987 (inactive) | -0.295 | 2.06 (inactive) | -0.365 (inactive) | 0.00131 |
| C[C@]1(C(=O)NC2CC2)c2ccccc2C(=O)N(Cc2cc(F)cc(C(F)(F)F)c2)[C@H]1c1ccc(CO)cc1 | 0.256 (inactive) | -0.351 | 3.02 (inactive) | 0.334 (inactive) | 0.678 (inactive) | 0.597 (inactive) | 0.0446 | -0.0377 (inactive) | -0.978 (inactive) | -1.46 |
| CCCCC(=C=CC[C@H](O)c1cccc(OCCO)c1)C[C@H](O)c1cc(Cl)cc(Cl)c1O | 0.513 (inactive) | 0.0999 | 22 (active) | 5.56 (inactive) | 0.718 (inactive) | 1.48 (inactive) | 0.295 | -2.45 (inactive) | -1.46 (inactive) | -2.02 |
| C=CC[C@]1(C(=O)NCC(O)CO)N=C(c2ccc(OCCCO)cc2)O[C@H]1c1ccccc1CN=[N+]=[N-] (stereo not given in full) | 0.0715 (inactive) | 0.104 | 15.7 (active) | 1.44 (inactive) | 4.83 (inactive) | 0.839 (inactive) | -0.99 | 0.871 (inactive) | 0.0808 (inactive) | -0.704 |
| COc1c(C)cc(-c2cc3c(c(CCc4ccccc4)n2)[Si](C(C)C)(C(C)C)O[C@H]3c2ccccc2)cc1C | -1.05 (inactive) | -0.147 | 4.98 (inactive) | 2.59 (inactive) | 0.576 (inactive) | 1.09 (inactive) | -0.673 | 0.283 (inactive) | 1.11 (inactive) | 0.201 |
| COc1ccc(CCNC(=O)[C@@H]2c3ccccc3C(=O)N(C(C)C)[C@H]2c2ccc(CO)cc2)cc1 | 1.73 (inactive) | -0.27 | 3.24 (inactive) | 0.785 (inactive) | 1.3 (inactive) | 0.376 (inactive) | 0.307 | -0.219 (inactive) | 0.821 (inactive) | 0.338 |
| COCCOC(=O)N1C(=O)[C@@]2(c3cc(C#CCNC(N)=O)ccc31)[C@H](C(=O)N1CCN(c3ncccn3)CC1)[C@H]1C(=O)O[C@H](c3ccccc3)[C@H](c3ccccc3)N1[C@@H]2c1ccc(O)cc1 | 0.03 (inactive) | -0.514 | 1.35 (inactive) | -0.136 (inactive) | 0.889 (inactive) | 0.539 (inactive) | -0.285 | 0.806 (inactive) | 0.432 (inactive) | 0.31 |
| C[C@]1(C(=O)O)c2ccccc2C(=O)N(Cc2cc(C(F)(F)F)cc(C(F)(F)F)c2)[C@H]1c1ccc(CO)cc1 | -0.485 (inactive) | -0.0479 | 1.8 (inactive) | 0.168 (inactive) | -0.173 (inactive) | 0.157 (inactive) | -0.0892 | 0.803 (inactive) | 0.0284 (inactive) | -0.714 |
| CC(C)c1ccc(NN2C(C(O)c3ccccc3)C=CC3C(=O)N(c4ccccc4)C(=O)C32)cc1 (stereo not given) | 0.2 (inactive) | 0.395 | 4.51 (inactive) | 1.97 (inactive) | 0.506 (inactive) | 1.42 (inactive) | -0.396 | -0.365 (inactive) | -2.49 (inactive) | -2.48 |
| C=C(CCCC)C(=O)CC[C@@H](OC(C)=O)c1ccc(OCCO)cc1 | 0.0142 (inactive) | 0.0533 | 7.67 (inactive) | 1.16 (inactive) | 0.888 (inactive) | 0.455 (inactive) | -0.222 | -1.4 (inactive) | -1.4 (inactive) | -1.87 |
| O=C1O[C@H](c2ccccc2)[C@H](c2ccccc2)N2[C@H]1[C@@H](C(=O)Nc1nc3ccccc3s1)[C@]1(C(=O)Nc3ccccc31)[C@H]2c1ccccc1OCCO | 0.185 (inactive) | 0.347 | 7.3 (inactive) | 5.1 (inactive) | -5.41 (inactive) | 1.79 (inactive) | 0.354 | 1.47 (inactive) | 0.862 (inactive) | 1.86 |
| CCOC(=O)C[C@H]1[C@H](OC(=O)Cc2ccc3c(c2)OCO3)[C@@H](NC(=O)CC(C)C)c2cc(OCCCO)ccc2N1C(=O)c1ccc2ccccc2n1 | 0.685 (inactive) | 0.0004 | 2.75 (inactive) | -1.19 (inactive) | -0.161 (inactive) | -2.54 (inactive) | 0.806 | 0.0707 (inactive) | -0.356 (inactive) | -1.54 |
| CC(C)C[C@H]1NC(=O)CNC(=O)[C@@]23C(=O)N[C@@H](Cc4ccccc4)C2[C@H](C)[C@@]2(C)O[C@H]2C3/C=C/C/C=C\CNC1=O (stereo not given in full) | -0.592 (inactive) | -0.103 | 0.392 (inactive) | 0.41 (inactive) | -0.352 (inactive) | -0.0621 (inactive) | 0.662 | 0.429 (inactive) | 1.21 (inactive) | -0.495 |
| [N-]=[N+]=NCc1ccccc1[C@H]1OC(c2ccc(OCCCO)cc2)=N[C@@]1(CCS(=O)(=O)c1ccccc1)C(=O)O | -0.123 (inactive) | 0.328 | 20.5 (active) | 6 (inactive) | 0.471 (inactive) | 1.06 (inactive) | -0.497 | 1.09 (inactive) | 1.09 (inactive) | 2.1 |
| COC(=O)[C@@]1(Cc2ccc(F)cc2)[C@@H]2C(=CC(=O)[C@H]2CC(=O)C(=O)N2CCCC2)CN1C(=O)c1ccccc1 | -1.18 (inactive) | 1.45 | 3.94 (inactive) | -0.607 (inactive) | -2.12 (inactive) | -1.03 (inactive) | 1.84 | -3.72 (inactive) | -5.14 (inactive) | -4.38 |
| COC(=O)[C@]1(Cc2ccccc2CN=[N+]=[N-])N=C(c2ccc(OCCCO)cc2)O[C@@H]1c1ccccc1N=[N+]=[N-] | 0.204 (inactive) | 0.167 | 31.1 (active) | 28.4 (active) | 0.444 (inactive) | 7.23 (inactive) | -0.424 | -0.938 (inactive) | 0.298 (inactive) | 1.44 |
| CN(C)CCCCNC(=O)[C@H]1C[C@H]2C(=O)N[C@@H](CCCCN(C)C)C(=O)N2[C@H]1c1ccc(O)cc1 | 2.41 (inactive) | -0.299 | -0.418 (inactive) | -0.546 (inactive) | 0.589 (inactive) | -1.34 (inactive) | 0.859 | 0.109 (inactive) | 0.504 (inactive) | 0.875 |
| CCCCN1CC=CC23O[C@@H]4/C=C\CCC(C)OC(=O)C4[C@H]2C(=O)N(CCO)[C@@H]3C1=O (stereo not given in full) | 1.36 (inactive) | -0.386 | 2.6 (inactive) | 0.254 (inactive) | 0.336 (inactive) | 0.479 (inactive) | 0.7 | 1.01 (inactive) | 0.416 (inactive) | 2.29 |
| CCCC=C(CCC)[C@@H](NC(=O)c1ccc(C(=O)OC)cc1)c1ccc(C(=O)OC)cc1 | -1.99 (inactive) | 0.211 | 0.67 (inactive) | 0.409 (inactive) | 1.33 (inactive) | 0.618 (inactive) | -0.574 | -0.542 (inactive) | -3.29 (inactive) | 1.5 |
